# HCMV inh: blocks human cytomegalovirus replication. hit rate 4.5% among 410,000. HFF cells, HCMV-luciferase reporter, 72 h; stronger effect = lower value. AID 1259415. activity change, negative = inhibition, % at 57.5 µM; in the data active means activity change below about -60%; inconclusive means no clear call, values can overlap the other calls; inactive means above about -39%
#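 Cell-based, HFFs, 1000 cells/well, 16 h 37C; cpds in DMSO + HCMV-luc, MOI 1 PFU/cell; 72 h 37C; OneGlo luminescence after 5 min RT; norm. to buffer vs Salinomycin 10uM.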
# Pf growth 96h: inhibits malaria parasite growth, 96 h. Potency, µM (doses to about 28.7 µM), inactives show at the top dose activity change, negative = inhibition, actives largely listed as inhibitors. P. falciparum luciferase reporter growth, 96 h. hit rate 6.9% among 320,000; further: potency means the concentration at half of the fitted maximal effect
#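 Luminescence readout: decreased luciferase signal marks inhibited growth of reporter-expressing P. falciparum in infected red cells (2% hematocrit, 0.05% parasitemia final), exposed to compound two generations (96 h, 37 C, 5% CO2).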
# Pf growth 48h: inhibits P. falciparum growth in the first generation, 48 h; P. falciparum luciferase growth in erythrocytes, 48 h; Potency, µM (series often up to 28.7 µM), without a hit: at the highest dose activity change, negative = inhibition, actives largely listed as inhibitors; hit rate 5.9% among 310,000; AID 504832; further: potency means the concentration at half of the fitted maximal effect
#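 Luciferase-expressing parasites in RBCs, 2% Hct / 0.1% parasitemia final; RPMI 1640 + 0.5% Albumax; 37 C, 5% CO2, one generation; luminescence read-out, lower signal = inhibition.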
# HCV inh: inhibitors of hepatitis C virus infection. Huh7.5.1 HCVcc-Cre infection, luciferase reporter, 44 h. Potency, µM (highest dose often 41.8 µM), for the others: at the top dose activity change, negative = inhibition, hits mostly inhibitors. hit rate 3.4% among 340,000. AID 651820; further: potency means the concentration at half of the fitted maximal effect
#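 Reporter virus HCVcc-Cre (~0.5 moi) infects cells exposed to compound; seeding density 1,000 cells/well with 4 h settling beforehand. Luminescence, 15 sec read, taken 44 h post-infection following a 15 min RT substrate incubation.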
# Numbers without * were called inactive; u = inconclusive; x = not tested or not shown; [ ] = remark or other dose. Hits are enriched below; roughly 13% of the tested compounds scored in any of these assays. Unless noted, the call rests on the fitted dose curve; in most records, active means well fitted inhibition curve with a large enough effect; inconclusive means small, poorly fitted or top-dose-only effect, or another doubt; inactive means no such curve, though single readings can be large or run the other way. On the % scale 0 is the no-effect control and ±100 the full control effect.
SMILES,HCMV inh,Pf growth 96h,Pf growth 48h,HCV inh
Nc1nonc1-n1nnc(C(=O)N/N=C/c2ccncc2)c1-c1ccccc1,-14.2,-12.1%,5.2%,15.0%
O=C(NCc1ccc2c(c1)CCN2C(=O)c1ccccc1)c1cc2ccccc2[nH]1,-6.2,x,x,x
Cc1ccc(-c2c(C(=O)N/N=C/c3cccc(Cl)c3)nnn2-c2nonc2N)cc1,-23.4,u,0.0522µM*,9.6%
COc1ccc(CCN2CN(S(=O)(=O)c3ccccc3)c3nc4ccccc4nc32)cc1,-31.6,10.4µM*,11.7µM*,-18.4%
Cc1cc(C)[n+](C)n1CC(O)Cn1c2ccccc2c2ccccc21 (stereo not drawn),u,20.9%,0.586µM*,-9.2%
COc1cc(NC(=O)c2ccc(Br)o2)ccc1NC(=O)c1ccccc1Cl,x,x,10.4µM*,10µM*
Cn1c2ccccc2c(=O)c2c(=O)n(-c3ccccc3)c(C3CCCCC3)nc21,50.1,9.28µM*,9.28µM*,13.4%
O=C(c1ccc(Br)o1)N1CCC(Cc2ccccc2)CC1,27.1,-17.4%,13.1µM*,x
COc1cccc(-c2nn(C)c3sc(C(=O)NCCc4cccc(C)c4)cc23)c1,-68.7*,x,x,x
COc1cc(-c2cc(C(=O)Nc3ccncc3)c3ccccc3n2)cc(OC)c1OC,-4.4,4.15µM*,8.28µM*,u
CCOCCCNC(=O)C1CCCN(S(=O)(=O)c2cccc3nsnc23)C1 (stereo not drawn),0.0,8.28µM*,-9.1%,8.5%
Cc1cccc(C(O)c2ncc(-c3ccccc3)[nH]2)c1C (stereo not drawn),-17.4,x,x,x
CCN(CC)CCCNc1nc(CN2CCOCC2)nc2sc3c(c12)CCC3,9.1,u,2.3%,u
Clc1ccc2oc(-c3cccnc3NCc3ccccc3)nc2c1,8.1,9.5%,-17.6%,0.7%
COc1ccc(C(=O)N[C@H](C(=O)Nc2nc3ccccc3[nH]2)C(C)C)cc1,-86.2*,65.7%,78.0%,7.08µM*
COc1ccc(Cl)cc1NC(=O)C(C)N(C)Cc1cccc(Cl)c1Cl (stereo not drawn),u,6.57µM*,11.7µM*,u
Cc1ccccc1OCC(=O)Nc1c(C)ccc2nsnc12,-16.7,x,x,x
COc1ccc(CNS(=O)(=O)c2ccc3c(c2)C(C)(C)C(=O)N3C)cc1OC,3.9,x,x,x
CCOC(=O)c1c(NC(NC(C)=O)C(Cl)(Cl)Cl)sc2c1CCCC2 (stereo not drawn),u,u,u,10µM*
O=C(CC1SC(=Nc2ccc(OC(F)F)cc2)N(CCC2=CCCCC2)C1=O)Nc1ccccc1F (stereo not drawn),36.8,2.62µM*,10.4µM*,-5.1%
O=C(Nc1ccc2c(c1)CCC2)c1ccc(F)c(S(=O)(=O)N2CCOCC2)c1,u,u,0.1%,15.8µM*
CCOc1c(OC(C)=O)ccc(/C=C/c2ccc3cccc(OC)c3n2)c1[N+](=O)[O-],12.0,-2.8%,4.65µM*,10µM*
COC(=O)c1c(NC(=O)C2CC2)sc2c1CCCC2,1.5,3.4%,10.2%,10µM*
COCC(=O)N1CCC(Oc2ccc(C(=O)NCc3cc(C)no3)cc2)CC1,33.3,4.15µM*,8.2%,9.7%
CC(C)(C)SCCNC(=O)c1ccc(Cl)c(S(=O)(=O)N2CCOCC2)c1,-35.9,x,x,u
SMILES,HCMV inh,Pf growth 96h,Pf growth 48h,HCV inh
CCC(C)NC(=O)Cn1c(=O)n(-c2cc(OC)cc(OC)c2)c(=O)c2ccccc21 (stereo not drawn),5.5,x,x,x
COc1ccc(-n2c(=O)c3c(c4cc(OC)ccc4n3C)n(CC(=O)NCC3CCCO3)c2=O)cc1 (stereo not drawn),15.8,x,x,x
Cc1ccccc1NC(=O)C1CCN(C(=O)c2ccc(F)cc2)CC1,-10.0,x,x,x
COc1ccc(C(=O)N(Cc2cc(OC)c(OC)c(OC)c2)C2CCS(=O)(=O)C2)cc1Cl (stereo not drawn),15.0,x,x,x
COc1ccc(CN=Cc2c(O)[nH]c3ccccc23)cc1,-9.0,1.5%,30.7%,4.4%
CCCCNC(=O)C1C(c2ccc(C(F)(F)F)cc2)=Nc2ccccc2N1C(=O)C1CCN(C(C)=O)CC1 (stereo not drawn),4.1,x,x,x
O=C1c2ccc(-c3ccc(F)cc3OCc3ccccc3)cc2S(=O)(=O)c2cccc(C(=O)N3CCCC3)c21,x,u,4.65µM*,u
CC(C(=O)Nc1ccncc1)(c1ccccc1)c1ccccc1,-27.4,10.4µM*,u,10.2%
COc1ccc(CCNC(=O)c2c(C)nc3ccccn23)cc1,u,11.7µM*,u,21.5%
COc1ccc(-c2nn(-c3ccccc3)cc2/C=N/N=C(N)N)cc1OC,u,1.85µM*,1.65µM*,u
CCOCCn1c(N2CCCN(C)CC2)nc2ccccc21,x,u,-0.2%,x
Oc1ccc(OCc2ccccc2)cc1,x,u,-26.9%[12.8 µM],x
Cc1ccc2oc(=O)n(CCNC(=O)Nc3ccccc3Cl)c2c1,-21.9,x,x,x
COCC(=O)N1CCC(Oc2ccc(C(=O)NC3Cc4ccccc4C3)cc2)CC1,x,10.4µM*,17.5%,-13.9%
C#CCOCCOCCOCCNc1nc(N2CCN(C(=O)[C@H]([C@@H](C)CC)n3cc([C@@H](N)CC(C)C)nn3)CC2)nc(N2CCN(C(=O)[C@H](Cc3cc4ccccc4[nH]3)n3cc([C@@H](N)Cc4ccc(O)cc4)nn3)CC2)n1,x,u,u,29.9%
COc1ccc(OC)c(CCNC(=O)c2ccc3[nH]c(C)c(C)c3c2)c1,0.0,x,x,x
CCn1c(C)cc(C(=O)CSc2nnc(-c3ccco3)o2)c1C,-9.5,10.8%,34.0%,-1.3%
CCOc1ccc(S(=O)(=O)N(CC(=O)Nc2cccnc2)c2ccc(F)cc2)cc1,-26.3,5.86µM*,19.2%,u
COc1cccc(CNC(=O)c2ccc(Cl)c(S(=O)(=O)N3CCOCC3)c2)c1,0.0,6.57µM*,8.28µM*,u
O=C(Nc1ccc(F)c(Cl)c1)C1Cc2ccccc2CN1S(=O)(=O)c1ccc(F)cc1 (stereo not drawn),-25.6,x,x,x
Cc1nn(-c2ccccc2)c(N)c1C(c1ccc(C(C)C)cc1)c1c(C)nn(-c2ccccc2)c1N,-38.4,0.0%,10.4µM*,0.5%
CCCCC(=O)NC(c1ccco1)c1c(O)ccc2ccccc12 (stereo not drawn),24.9,u,11.7µM*,-16.8%
Cc1ccc2oc(-c3cc(NC(=O)Cc4ccccc4)ccc3Cl)nc2c1,-35.4,x,x,x
O=C(c1nn(Cc2ccccc2)c(=O)c2ccccc12)N1CCc2ccccc2C1,9.2,32.1%,-1.0%,10.3%
O=C(Nc1nc(-c2ccccc2)cs1)C1COc2ccccc2O1 (stereo not drawn),43.5,55.2%,6.9%,-10.7%
CCOc1ccc(-n2nc3ccc(NC(=O)CC)cc3n2)cc1,38.8,70.4%,49.1%,u
Cc1ccc(C(=O)N(CC(=O)NC2CCCC2)c2cccc(F)c2)s1,-36.7,12.1%,10.1%,u
CN(CC(=O)Nc1ccc(S(=O)(=O)N2CCCC2)cc1)Cc1ccc(Cl)cc1,-35.7,8.28µM*,u,u
CCc1ccc(NS(=O)(=O)c2ccc3c(c2)oc(=O)n3C)cc1,u,1.6%,3.7%[0.00184 µM],u
Cc1sc2ncn(CC(=O)Nc3ccc(F)cc3Cl)c(=O)c2c1S(=O)(=O)N1CCN(c2ncccn2)CC1,8.1,x,x,x
